Most compounds without a hit are left out; they make up all but 28% or so of the library.
DAT uptake mod – changed hDAT dopamine uptake under cocaine IC80, either direction, primary screen, cocaine antagonist project, cell-based, LLC-PK1 hDAT, [14C]-dopamine uptake, MLSMR | Sodium-dependent dopamine transporter (Homo sapiens), Q01959 | LLC-PK1 hDAT cells, [14C]-dopamine uptake with cocaine IC80; actives deviate in either direction | B-score at 10 µM | actives 1.3% (n = 110,000) | AID 449768, 2010;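 active = Z score or B-score, a plate-position-corrected score, falls beyond the plate's 99.7% confidence bounds, in either direction; inactive = both scores lie inside the 99.7% bounds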;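 also: scored against the spread of the other compound wells on the same plate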
Target sequence (Q01959 whole entry, looked up): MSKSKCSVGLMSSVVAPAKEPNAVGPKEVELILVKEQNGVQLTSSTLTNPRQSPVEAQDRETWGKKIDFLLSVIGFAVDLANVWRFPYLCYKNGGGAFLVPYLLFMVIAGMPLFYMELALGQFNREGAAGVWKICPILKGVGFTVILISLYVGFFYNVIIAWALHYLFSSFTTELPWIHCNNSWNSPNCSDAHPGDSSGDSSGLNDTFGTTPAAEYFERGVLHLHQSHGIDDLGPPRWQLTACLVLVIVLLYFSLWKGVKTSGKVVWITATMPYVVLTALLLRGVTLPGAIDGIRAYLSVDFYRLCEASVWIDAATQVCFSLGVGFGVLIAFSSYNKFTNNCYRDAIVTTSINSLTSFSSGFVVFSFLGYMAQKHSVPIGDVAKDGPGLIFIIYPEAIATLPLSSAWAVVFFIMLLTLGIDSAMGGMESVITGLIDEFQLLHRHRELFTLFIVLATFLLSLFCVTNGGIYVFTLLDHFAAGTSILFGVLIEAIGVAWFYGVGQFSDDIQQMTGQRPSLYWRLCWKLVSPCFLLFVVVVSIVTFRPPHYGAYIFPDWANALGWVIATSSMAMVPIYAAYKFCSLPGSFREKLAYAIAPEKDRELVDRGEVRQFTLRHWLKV
D1 mod – D1 CRE-luciferase signal change, two-sided – cell-based, HEK293 D1, dopamine EC30, D1 allosteric modulator project, primary screen. D(1A) dopamine receptor (Homo sapiens), P21728. dopamine EC30 potentiation; actives deviate in either direction. B-score at 10 µM. actives 5.9% (n = 58,000). AID 641, 2007;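 active = luminescence count or its row- and column-corrected plate score outside the 99.7% band of the plate's sample wells, on either side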
CYP2C9 act – human CYP2C9 activators, primary screen, biochemical, luminescence | activation factor at 5 µM | Cytochrome P450 2C9 (Homo sapiens), P11712 | recombinant CYP2C9, luciferin-H conversion; hits give high values; factor 1 = untreated enzyme, 0 = blocked | actives 1.4% (n = 96,000);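 active = activation factor of 2 or more for CYP2C9 at a 5 µM dose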;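 also: 0 = sulfaphenazole-blocked wells and 1 = vehicle-only wells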
CYP2C19 inhib – blockers of cytochrome P450 2C19 activity – biochemical, luminescence, ADME assay, primary screen | P33261 | CYP2C19 Supersomes, luciferin-H EGE luminescence, 30 min | inhibition, % at 5 µM | actives 21% (n = 96,000) | AID 778, 2007;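 active = CYP2C19 inhibition above a set limit at 5 µM in the primary screen, cut at about 50% in these data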;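 also: plate controls were negative control wells for no effect and 2.5 mM tranylcypromine positive control for full effect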
CYP2C9 inhib – blockers of cytochrome P450 2C9 activity – biochemical, luminescence, ADME assay, primary screen; P11712; inhibition, % at 5 µM; actives 20% (n = 96,000); CYP2C9 Supersomes, luciferin-H conversion;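 active = blocking of liver enzyme CYP2C9 beyond about 50% at 5 µM, limit read from the data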
CYP2C19 activ – human CYP2C19 activators, primary screen, biochemical, luminescence | Cytochrome P450 2C19 (Homo sapiens), P33261 | recombinant CYP2C19, luciferin-H EGE luminescence; hits give high values; 0 = fully inhibited enzyme, 1 = untreated enzyme | activation factor at 5 µM | 96,000 tested, under 10 active;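 active = activation factor of at least 2 at 5 µM in the primary screen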;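 also: 0 = wells with 2.5 mM tranylcypromine and 1 = vehicle-only wells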
Active calls of the source: *; . = not tested or not shown.

SMILES | DAT uptake mod | D1 mod | CYP2C9 act | CYP2C19 inhib | CYP2C9 inhib | CYP2C19 activ
N#CC1=C(N)Oc2c(c(=O)oc3ccccc23)C1c1cccnc1 (stereo not drawn) | -0.65 | -0.28 | 0.4 | -9 | 64* | 1.1
Oc1ccc(Br)cc1CN1CCN(c2ccccc2)CC1 | -0.61 | 0.1 | 0.4 | 24 | 64* | 0.8
CN1C2CCC1CC(OC(=O)c1cc(Cl)cc(Cl)c1)C2 (stereo not drawn) | -0.21 | . | 1.1 | 10 | -9 | 0.9
O=c1[nH]c(=O)n(CCC2=CCCCC2)c(O)c1C=NCCCn1ccnc1 | 0.51 | -0.066 | 0 | 86* | 97* | 0.1
COC(=O)C1=CO[C@@H](C)[C@H]2CN3CC[C@]4(C(=O)Nc5ccccc54)[C@@H]3C[C@H]12 | -0.33 | . | . | . | . | .
CC(C)N(CCC(C(N)=O)(c1ccccc1)c1ccccn1)C(C)C (stereo not drawn) | -0.41 | 0.83 | . | . | . | .
Nc1ccccc1N=Cc1c(O)n(CCC2=CCCCC2)c(=O)[nH]c1=O | 0.55 | 0.55 | 0.7 | 20 | 32 | 0.8
N=c1c[n+](CC23CC4CC(CC(C4)C2)C3)[n-]o1 | 0.3 | -0.22 | 0.7 | -8 | 27 | 1.1
Cc1cc(S(=O)(=O)NCC(C)C)ccc1OCC(=O)N1CCN(Cc2ccccc2)CC1 | -0.2 | -0.55 | 0.3 | 50* | 66* | 0.5
Cn1c(O)c(C=NC2CC(C)(C)NC(C)(C)C2)c(=O)n(C)c1=O | 0.46 | -0.31 | 0.8 | 7 | 15 | 0.9
COc1ccc(N2CCN(CCCN)CC2)cc1 | -0.53 | 0.63 | . | . | . | .
CCCC1COC(Cn2cncn2)(c2ccc(Cl)cc2Cl)O1 (stereo not drawn) | -0.083 | . | 0.2 | 93* | 77* | 0.1
COc1ccccc1N1CCNCC1 | 0.053 | . | . | . | . | .
O=C(C1CC(c2ccc(Cl)c(Cl)c2)=NO1)N1CCC2(CC1)OCCO2 (stereo not drawn) | -0.44 | -0.045 | 1.8 | 96* | -84 | 0
CC1(C)CN=C(NCc2ccccc2Cl)S1 | 0.87 | . | 0.9 | 65* | 9 | 0.4
CCOP(=O)(CN(CC)CCNP(=O)(OCC)OCC)OCC | -1.2 | . | 1.1 | -7 | -9 | 1.1
COc1cc(C)c(CN2CCN(c3ccccc3)CC2)cc1C | -0.33 | -0.0092 | 0.9 | 56* | 6 | 0.4
O=c1[nH]c(=S)n(CCC2=CCCCC2)c(O)c1C=NCCCn1ccnc1 | 1.2 | . | 0 | 93* | 98* | 0.1
C=CCC1(CN2CCCCCC2=O)C(=O)NC(=O)NC1=O | -0.19 | . | 1 | 0 | -3 | 1
CCC(C)(C)n1nnnc1C(c1cccs1)N1CC=C(c2ccc(F)cc2)CC1 (stereo not drawn) | 0.061 | -0.47 | 0.2 | 56* | 79* | 0.4
CCCN(CC#CCO)CCC | -0.34 | -0.49 | . | . | . | .
CCN1CCN(C(=O)COc2ccc3c(c2)C(=O)CC2(CCN(C(C)=O)CC2)O3)CC1 | 0.19 | . | 0.9 | 3 | 12 | 1
CN1CCCCC1c1ccc(-c2cccnc2)nc1 (stereo not drawn) | 0.99 | . | . | . | . | .
COc1cccc(C2=NOC(C(=O)N3CCC4(CC3)OCCO4)C2)c1 (stereo not drawn) | -0.0027 | -0.28 | 1 | 67* | -2 | 0.3
CCC(CC)C1C(C#N)=C(N)Oc2c1c(=O)oc1ccccc21 (stereo not drawn) | -0.47 | . | . | . | . | .
SMILES | DAT uptake mod | D1 mod | CYP2C9 act | CYP2C19 inhib | CYP2C9 inhib | CYP2C19 activ
C=CCN(CC=C)Cc1c[nH]c2ccccc12 | 0.13 | -5.6* | 1 | 0 | -2 | 1
O=S(=O)(c1ccccc1)N1CCCCC1c1cccnc1 (stereo not drawn) | 0.54 | . | 0.9 | 52* | 6 | 0.5
Cc1ccc(S(=O)(=O)N(C)CCCC(=O)N2CCN(c3ccccn3)CC2)cc1 | 0.64 | -0.32 | 0.7 | 52* | 33 | 0.5
Cc1nn(-c2ccccc2)c(Cl)c1C1C(C#N)=C(N)Oc2c1c(=O)oc1ccccc21 (stereo not drawn) | -0.3 | 0.23 | 0 | 45 | 99* | 0.6
Cc1ccc(CS(=O)(=O)CCC(=O)N2CCC3(CC2)OCCO3)cc1 | 0.34 | -0.81 | 1.2 | -18 | -17 | 1.2
O=C(Cc1ccccc1)N1CCN(CC2CC=CCC2)CC1 (stereo not drawn) | 0.15 | 0.37 | 0.9 | 48 | 5 | 0.5
Clc1ccc(-c2nc3ccc(Cl)cn3c2CN2CCOCC2)cc1 | 0.22 | . | 0.4 | 77* | 64* | 0.2
COC(=O)c1c(C)n(Cc2ccco2)c2ccc(O)cc12 | -1.4 | . | 1 | 19 | -4 | 0.8
O=c1[nH]c(=O)n(C2CCCCC2)c(O)c1C=NCCCn1ccnc1 | 0.16 | 2.2 | 0.5 | 61* | 50* | 0.4
CN(C)CC1CSCCC1(O)c1cccc(Cl)c1 (stereo not drawn) | 0.28 | . | . | . | . | .
COc1ccccc1CC1/C(=N/O)C2CCN1CC2 (stereo not drawn) | -0.93 | -2.4 | 0.9 | 18 | 9 | 0.8
CC1(C)C(C(=O)NN2C(=O)c3ccccc3C2=O)C1(C)C | 0.22 | . | 1 | 20 | 2 | 0.8
Cc1ccc2nc3c(cc2c1)CC1(C(=O)N(C)C(=O)N(C)C1=O)C1COCCN31 (stereo not drawn) | 0.23 | -0.42 | 0.8 | 4 | 19 | 1
Cc1ccc2nc3c(cc2c1)CC1(C(=O)N(C)C(=O)N(C)C1=O)C1CCCCN31 (stereo not drawn) | 2.9* | -0.05 | 0.5 | 64* | 50* | 0.4
O=C(CCn1c(=O)oc2ccccc21)N1CCC2(CC1)OCCO2 | 0.9 | 0.13 | 1.1 | 44 | -9 | 0.6
Cc1ccc(Cl)cc1N1CCN(CCN)CC1 | -1.2 | -0.72 | 0.7 | 59* | 35 | 0.4
Cc1sc2nc(COC(=O)Cc3ccccc3)[nH]c(=O)c2c1C | 0.92 | . | 0.4 | 40 | 60* | 0.6
COc1ccc(C=O)cc1O | -1.5 | . | . | . | . | .
Fc1ccc(C2=CCN(C(c3cccs3)c3nnnn3CCc3ccccc3)CC2)cc1 (stereo not drawn) | 0.056 | . | 0.3 | 50* | 74* | 0.5
O=P1(Nc2ccc(F)cc2)COc2ccccc2OC1 | 0.79 | . | 1.1 | 64* | -11 | 0.4
Cc1cc(C)n(CCOC(=O)C2C(C=C(Cl)Cl)C2(C)C)n1 (stereo not drawn) | -0.73 | -0.066 | 0.3 | 92* | 75* | 0.1

High-throughput results (PubChem)
